This is a sample that favours compounds with a hit; in the whole collection about 10% have one here.
Six1-Eya2 blk – Six1/Eya2 interaction inhibition; AlphaScreen GST-Six1/His-Eya2 binding, biochemical; active compounds read low; activity change, % (test concentration not listed); actives 0.56% (n = 360,000); in the data active = activity change below about -65%; inconclusive = mostly about -30% to -63%; note: % is set by controls: 0 for no effect and ±100 for the full control effect
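AlphaScreen luminescence read after one hour at 37 °C in darkness. Pin-transferred compounds met GST-Six1 and His-Eya2 protein (5X stock 250 nM/500 nM) plus glutathione donor and Ni-chelate acceptor beads (5X, 50 ug/mL).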
CtBP-E1A blk – blocks the CtBP interaction with E1A; AlphaScreen GST-E1A/His-CtBP binding, 1536-well; active compounds read low; activity change, % (concentration not given with the values); actives 0.49% (n = 340,000); AID 651724; in the data active = activity change below about -65%; inconclusive = mostly about -30% to -63%; note: % is set by controls: 0 for no effect and ±100 for the full control effect
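AlphaScreen with 125 nM GST-E1A and 125 nM His-CtBP (5X stocks) in Tris pH 8.0, 300 mM NaCl, BSA, Tween 20, TCEP. Compounds preincubated 2 h at 37 deg C, then glutathione donor/nickel acceptor beads added for 1 h at 37 deg C in dark.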
HP1b binding inh – blocks HP1-beta chromodomain binding to methylated histone tails | P83916 | actives 0.56% (n = 390,000) | AID 540317 | Potency, µM (series often up to 114 µM), for inactives: at the highest dose activity change, negative = inhibition, hits mostly inhibitors | AlphaScreen HP1-beta / biotin-H3K9me3 peptide binding; note: potency is the fitted concentration of half-maximal effect; nearly all actives have a fitted effect of over 70% in size
Target sequence (P83916 whole entry, looked up): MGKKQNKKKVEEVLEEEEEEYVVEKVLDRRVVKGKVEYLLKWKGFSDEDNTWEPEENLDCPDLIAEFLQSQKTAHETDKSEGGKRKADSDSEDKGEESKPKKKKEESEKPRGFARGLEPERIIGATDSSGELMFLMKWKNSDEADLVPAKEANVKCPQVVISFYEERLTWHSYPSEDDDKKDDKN
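Compound inhibition of the preformed complex between 50 nM HP1-beta and 50 nM biotinylated H3K9me3 peptide was read by AlphaScreen. Buffer was PBS pH 7.4 with 0.01% Tween-20. Incubations ran 30 min at room temperature, with 10 ug/mL donor/acceptor beads.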
G9a inh – inhibitors of human histone lysine methyltransferase G9a; Q96KQ7; G9a H3K9 monomethylation, AlphaScreen, 2 h; Potency, µM (series often up to 102 µM), for inactives: at the highest dose activity, negative = inhibition, hits mostly inhibitors; actives 8.8% (n = 350,000); AID 504332; note: potency is the fitted concentration of half-maximal effect; % is set by controls: 0 for no effect and ±100 for the full control effect; nearly all actives have a fitted effect of over 75% in size
Target sequence (Q96KQ7 913-1193 limits assumed): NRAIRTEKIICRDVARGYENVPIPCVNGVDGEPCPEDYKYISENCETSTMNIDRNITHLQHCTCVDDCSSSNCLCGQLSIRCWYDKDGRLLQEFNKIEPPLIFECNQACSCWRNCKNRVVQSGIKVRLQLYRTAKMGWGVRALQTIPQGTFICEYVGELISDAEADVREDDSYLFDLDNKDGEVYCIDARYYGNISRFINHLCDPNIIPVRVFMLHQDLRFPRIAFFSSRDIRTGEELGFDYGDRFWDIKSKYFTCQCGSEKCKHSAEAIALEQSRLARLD
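Enzyme 20 nM + cpd, 15 min RT; add b-H3K9 pep 500 nM / SAM 20 uM; 2 h RT; anti-H3K9me1 Ab 0.5 ug/mL + SA donor / anti-rabbit acceptor beads 20 ug/mL each, 10 min; AlphaScreen read.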
JMJD2A Tudor – inhibitors of human JMJD2A Tudor domain. O75164. AlphaScreen JMJD2A-Tudor / H3K4me3 peptide binding. Potency, µM (top dose mostly 114 µM), for the others: at the highest dose activity change, negative = inhibition, usual class: inhibitors. actives 4.4% (n = 390,000). AID 504339; note: potency is the fitted concentration of half-maximal effect; % is set by controls: 0 for no effect and ±100 for the full control effect; nearly all actives have a fitted effect of over 50% in size
BAZ2B inh – BAZ2B (human) inhibition. Q9UIF8. AlphaScreen BAZ2B-H3K14Ac peptide displacement. Potency, µM (titrated, usually from 114 µM), inactives show at the top dose activity change, negative = inhibition, most hits filed as inhibitors. actives 4.4% (n = 360,000); note: potency is the fitted concentration of half-maximal effect; % is set by controls: 0 for no effect and ±100 for the full control effect; nearly all actives have a fitted effect of over 60% in size
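AlphaScreen luminescence quantifies BAZ2B engagement of H3K14Ac peptide; the protein and biotinylated peptide are both at 50 nM final, buffer PBS pH 7.4 with 0.01% Tween-20, all steps at room temperature.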
* hit, by the source's call; ? = inconclusive; / = no result shown; [ ] = dose if it differs, or a comment. Unless noted, calls come from the whole dose curve; as a rule, active = well fitted inhibition curve with a large enough effect; inconclusive = small, poorly fitted or top-dose-only effect; inactive = no such curve, though single readings can be large or run the other way.

SMILES | Six1-Eya2 blk | CtBP-E1A blk | HP1b binding inh | G9a inh | JMJD2A Tudor | BAZ2B inh
Cn1cc(C(=O)c2ccc(Cl)cc2)cc1-c1nc2ccccc2n1C | -20 | -6 | -16% | / | 56µM* | ?
O=C(NCCNC1CCC(c2ccccc2)CC1)c1cccs1 (centres undefined) | 7 | 1 | ? | 28µM* | 2.2µM* | 50µM*
O=C(CCC(=O)NCCO)NCCO | 4 | 4 | 37% | -27% | -6% | -22%
Cc1cccc(-n2c(SCC(=O)Nc3ccc(C)c(C)c3)nc3n[nH]c(C)c3c2=N)c1 | / | / | 29% | -4%[59 µM] | -10% | 4%
CCc1ccc(OCC2c3cc(OC)c(OC)cc3CCN2C(=S)NCCOC)cc1 (centres undefined) | -13 | -12 | 3% | 16µM* | ? | ?
CCc1cccc(-n2nnc(-c3nc(-c4ccccc4Cl)no3)c2N)c1 | / | / | -2% | -16%[59 µM] | -20% | -17%
CCCN1CNc2c(c(=O)[nH]c(=S)n2CCC(C)C)C1 | / | / | 57% | / | -3% | /
CC(=O)N1CCN(c2ccc(NCc3ccc(F)cc3)cc2)CC1 | -16 | -4 | 6% | 7.9µM* | ? | -35%
COc1ccc(N2CCN(C(=O)c3cnn(-c4ccc(F)cc4)c3-n3cccc3)CC2)cc1 | / | / | 8% | ? | -33% | -28%
Cc1ccc(C2=NS(=O)(=O)N(C)C(C(=O)Nc3ccc4c(c3)OCO4)=C2)cc1 | -27 | -10 | -11% | 79µM* | ? | ?
CCN(CC)S(=O)(=O)c1ccc(N2CCOCC2)c(NS(=O)(=O)c2cc(C(C)(C)C)ccc2C)c1 | -13 | -9 | ? | 10µM* | ? | 1%
Cc1c(C(=O)O)cccc1-c1ccc(/C=C2/NC(=O)N(c3ccccc3)C2=O)o1 | 9 | / | 28% | ? | -5% | -15%
CC(C)n1c(SCC(=O)Nc2nncs2)nnc1C1CC1 | -1 | 5 | 27% | 29% | -20% | -10%
CCN1CCc2c(sc(NC(=O)c3ccc(S(=O)(=O)N4CCOCC4)cc3)c2C(N)=O)C1 | -2 | -3 | 26% | 56µM* | -17% | -4%
Cc1ccc(C2=NN(C(=O)c3ccccc3F)C(c3ccccc3F)C2)cc1 (centres undefined) | -10 | 3 | -18% | 16µM* | -19% | -38%
COc1ccc(CCN(C)C(=O)C2CC(=O)N(Cc3ccc(C)cc3)C2)cc1OC (centres undefined) | -2 | -2 | 26% | 0%[59 µM] | -3% | 4%
Cc1ccc(-c2csc(=Nc3ccccc3)n2Cc2ccc3c(c2)OCO3)cc1 | / | / | ? | 11µM* | 56µM* | 8.9µM*
CCOc1ccc(N2C(=O)CC(NC3CCN(C(=O)c4cccc(Cl)c4)CC3)C2=O)cc1 (centres undefined) | 2 | 4 | 59% | ? | -10% | -34%
CN(C)c1ccc(CNC(=O)CCCN2C(=O)c3cccnc3Oc3ccc(Cl)cc32)cc1 | / | / | 8% | 11µM* | ? | ?

Bioassay records (PubChem BioAssay)
